Consider 9 compounds from PubChem BioAssay (Tox21).

Values joined by “and” are separate entries in the source; they are usually repeats but may differ in a detail not shown here. Identical values can stand only once. Records with an inconclusive call do not appear. Active and inactive are the calls of the source. Unless noted, the call rests on the fitted dose curve; in most records, active means well fitted curve in the direction sought with a large enough effect in the repeat runs; inconclusive means weak or mixed curves; inactive means no such curve, though single readings can be large; an effect the other way counts as inactive or inconclusive.

Assay [1] has as its target Peroxisome proliferator-activated receptor delta (Homo sapiens) (UniProt Q03181). Kind of assay: qHTS assay to identify small molecule agonists of the peroxisome proliferator-activated receptor delta (PPARd) signaling pathway (AID 743212; calls by dose curve). The method, boiled down:
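HEK293H UAS-bla reporter cells, human PPARd system; compounds delivered in DMSO after 5 h plating, then at 37 C. Beta-lactamase FRET read, 2 h RT substrate step.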

Assay [2] can be described thus: qHTS assay to identify small molecule antagonists of the peroxisome proliferator-activated receptor delta (PPARd) signaling pathway - cell viability counter screen (AID 743213). Further: nearly all actives have a fitted effect of over 50% in size. The method, boiled down: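 In this counter screen, HEK293H cells carrying a UAS-beta-lactamase reporter are co-treated with test compounds and 300 nM L165041 (final) for 17 h at 37 C; cell viability is quantified by CellTiter-Glo luminescence.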
On the technique in general: qHTS replaces the single test concentration by a dilution series.

Assay [3] addresses Peroxisome proliferator-activated receptor delta (Homo sapiens) (UniProt Q03181). Put plainly: qHTS assay to identify small molecule antagonists of the peroxisome proliferator-activated receptor delta (PPARd) signaling pathway (AID 743215; active means well fitted inhibition curve with a large enough effect in the signal ratio in the repeat runs, not every such curve was filed as active; the % refers to the signal ratio;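 further: cells stimulated with agonist L165041 at 300 nM final during compound exposure; series mostly up to about 62 µM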). The method, boiled down:
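With L165041 present at 300 nM final, compounds were incubated 17 h at 37 C on PPARd UAS-bla HEK293H cells. A FRET-based beta-lactamase substrate was then applied for 2 h at room temperature and fluorescence intensity recorded.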

Assay [4] can be described thus: qHTS assay to identify small molecule agonists of the farnesoid-X-receptor (FXR) signaling pathway - cell viability counter screen (AID 743218). Further: nearly all actives have a fitted effect of over 45% in size. The method, boiled down: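 After 16 h at 37 C with test compounds, FXR-bla HEK 293T cells were given LiveBLAzer B/G substrate for 2 h at RT and then CellTiter-Glo; luminescence was taken after 30 min.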
Assay [5] in a line: qHTS assay to identify small molecule antagonists of the farnesoid-X-receptor (FXR) signaling pathway - cell viability counter screen (AID 743221; active means well fitted cell-killing curve with a large enough effect in the repeat runs, not every such curve was filed as active; further: nearly all actives have a fitted effect of over 50% in size). The method, boiled down: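 CellTiter-Glo, 30 min RT, luminescence; same wells as the LiveBLAzer FRET read. Cells: FXR-UAS-bla HEK 293T. Treatment: compound with chenodeoxycholic acid 50 uM final, 16 h at 37 C.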
The target in assay [6] is Vitamin D3 receptor (Homo sapiens) (UniProt P11473). Kind of assay: qHTS assay to identify small molecule agonists of the vitamin D receptor (VDR) signaling pathway (AID 743222; calls by dose curve). The method, boiled down:
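VDR-bla cells were seeded, left 4 h, treated with compounds in DMSO for 16 h, incubated 2 h at RT with B/G FRET substrate, and read for fluorescence.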

Assay [7] has the same target. Kind of assay: qHTS assay to identify small molecule antagonists of the vitamin D receptor (VDR) signaling pathway (AID 743223; active means well fitted inhibition curve with a large enough effect in the signal ratio in the repeat runs, not every such curve was filed as active; the % refers to the signal ratio). In short, it runs like this:
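After VDR-bla cells are plated and left 4 h at 37C, DMSO-dissolved compounds and 3 nM (final) calcitriol agonist are added. Incubation continues 16 h at 37C; FRET beta-lactamase substrate then develops 2 h at room temperature.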

The nature of assay [8]: qHTS assay to identify small molecule agonists of the vitamin D receptor (VDR) signaling pathway - cell viability counter screen (AID 743224). Further: series mostly up to about 63 µM; nearly all actives have a fitted effect of over 50% in size. The method, boiled down: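 Here cell health was gauged by luminescent ATP detection (CellTiter-Glo, 30 min RT) in VDR-bla cells that had been incubated with test compounds for 16 h at 37C and 5% CO2.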
Assay [9] in a line: qHTS assay to identify small molecule antagonists of the vitamin D receptor (VDR) signaling pathway - cell viability counter screen (AID 743225). Further: nearly all actives have a fitted effect of over 50% in size. In short, it runs like this:
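Cytotoxicity toward the VDR-bla HEK 293T line was scored by ATP-based CellTiter-Glo luminescence, read in the wells already used for the beta-lactamase readout after 16 h compound treatment under 3 nM 1-alpha,25-dihydroxyvitamin D3 stimulation.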

Assay [10] in a line: qHTS assay to identify small molecule agonists of the NFkB signaling pathway (AID 1159509; active means well fitted curve in the direction sought with a large enough effect in the signal ratio in the repeat runs, not every such curve was filed as active; the % refers to the signal ratio; further: series mostly up to about 61 µM). The method, boiled down:
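After overnight attachment, reporter cells received test compounds, DMSO or positive controls and were incubated 5 hr at 37 C. FRET substrate was then added for 1.5 hr at room temperature before dual-emission fluorescence reading.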

Assay [11] in a line: qHTS assay to identify small molecule agonists of the NFkB signaling pathway - cell viability counter screen (AID 1159515; calls by dose curve; further: series mostly up to about 61 µM; nearly all actives have a fitted effect of over 55% in size). In short, it runs like this: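 5 hr compound treatment of NFkB-bla ME-180 cells (2,000/well, seeded overnight beforehand), followed by reporter substrate for 1.5 hr. CellTiter-Glo added afterward; luminescence after 30 min RT.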
A short description of assay [12]: qHTS assay to identify small molecule agonists of the endoplasmic reticulum stress response signaling pathway (AID 1159516; active means well fitted activation curve with a large enough effect in the signal ratio in the repeat runs, not every such curve was filed as active; the % refers to the signal ratio). In short, it runs like this:
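Reporter HeLa cells (ESRE-beta-lactamase) underwent 5 hr compound incubation at 37 C and 5% CO2 in quantitative HTS format. Detection followed 2 hr of FRET substrate loading at room temperature.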

A short description of assay [13]: qHTS assay to identify small molecule agonists of the endoplasmic reticulum stress response signaling pathway - cell viability counter screen (AID 1159517; calls by dose curve; further: nearly all actives have a fitted effect of over 50% in size; further: potency means the concentration at half of the fitted maximal effect). The method, boiled down:
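Cells, HeLa ESRE-bla; density, 1,500/well; dosing, 5 hr at 37 C, 5% CO2; readout, CellTiter-Glo luminescence after 30 min RT.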

Assay [14] is described as follows: qHTS assay to identify small molecule antagonists of the retinoid-related orphan receptor gamma (ROR-gamma) signaling pathway - cell viability counter screen (AID 1159520). Further: nearly all actives have a fitted effect of over 50% in size. In short, it runs like this: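 Cytotoxicity was read from cellular ATP (CellTiter-Glo luminescence) after 16 hr at 37 C with 1 uM doxycycline induction. The inducer was added 2 hr after compound transfer to Tet-on ROR gamma CHO cells.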

Assay [15] deals with Nuclear receptor ROR-gamma (Homo sapiens) (UniProt P51449). Put plainly: qHTS assay to identify small molecule antagonists of the retinoid-related orphan receptor gamma (ROR-gamma) signaling pathway (AID 1159521; further: nearly all actives have a fitted effect of over 50% in size; further: potency means the concentration at half of the fitted maximal effect). The method, boiled down:
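Readout: ONE-Glo luciferase luminescence, 30 min at room temperature. System: Tet-on RORγ CHO, RORE-LUC. Sequence: compound 2 h, doxycycline 1 uM final, 16 h at 37 C.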

The nature of assay [16]: qHTS assay to identify small molecule agonists of the AP-1 signaling pathway - cell viability counter screen (AID 1159525; calls by dose curve; further: nearly all actives have a fitted effect of over 55% in size). The method, boiled down: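 Luminescent ATP readout (Cell Titer Glo, 30 min RT), normalised to DMSO and tetra n-octyl ammonium bromide controls. Cells were ME-180 AP-1-bla in 0.5% dialyzed FBS Opti-MEM, with a 5 h, 37 °C compound exposure.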
The nature of assay [17]: qHTS assay to identify small molecule agonists of the peroxisome proliferator-activated receptor delta (PPARd) signaling pathway - cell viability counter screen (AID 743211). Further: nearly all actives have a fitted effect of over 55% in size. Further: potency means the concentration at half of the fitted maximal effect. In short, it runs like this:
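Multiplexed format: after the 2 h room-temperature LiveBLAzer B/G FRET step, CellTiter-Glo was added to the same wells. Luminescence after 30 min gave cell viability; compound exposure was 17 h at 37C.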

Assay [18] addresses Bile acid receptor (Homo sapiens) (UniProt Q96RI1). Put plainly: qHTS assay to identify small molecule antagonists of the farnesoid-X-receptor (FXR) signaling pathway (AID 743217; active means well fitted inhibition curve with a large enough effect in the signal ratio in the repeat runs, not every such curve was filed as active; the % refers to the signal ratio). The method, boiled down: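 In this cell-based antagonist screen, inhibition of CDCA-driven (50 uM final) UAS-beta-lactamase expression in HEK 293T cells was measured by FRET fluorescence following 16 h compound exposure at 37 °C.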

Assay [19] has the same target. Put plainly: qHTS assay to identify small molecule agonists of the farnesoid-X-receptor (FXR) signaling pathway (AID 743220; active means well fitted activation curve with a large enough effect in the signal ratio in the repeat runs, not every such curve was filed as active; the % refers to the signal ratio). The method, boiled down:
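Beta-lactamase reporter under UAS control in GeneBLAzer FXR HEK 293T cells (5000/well) measured with LiveBLAzer FRET substrate after 2 h at room temperature. Compound exposure lasted 16 h at 37C.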

Assay [20] in a line: qHTS assay to identify small molecule agonists of the AP-1 signaling pathway (AID 1159526; calls by dose curve).

Chain of Peroxisome proliferator-activated receptor delta (Homo sapiens) (Q03181 whole entry, looked up): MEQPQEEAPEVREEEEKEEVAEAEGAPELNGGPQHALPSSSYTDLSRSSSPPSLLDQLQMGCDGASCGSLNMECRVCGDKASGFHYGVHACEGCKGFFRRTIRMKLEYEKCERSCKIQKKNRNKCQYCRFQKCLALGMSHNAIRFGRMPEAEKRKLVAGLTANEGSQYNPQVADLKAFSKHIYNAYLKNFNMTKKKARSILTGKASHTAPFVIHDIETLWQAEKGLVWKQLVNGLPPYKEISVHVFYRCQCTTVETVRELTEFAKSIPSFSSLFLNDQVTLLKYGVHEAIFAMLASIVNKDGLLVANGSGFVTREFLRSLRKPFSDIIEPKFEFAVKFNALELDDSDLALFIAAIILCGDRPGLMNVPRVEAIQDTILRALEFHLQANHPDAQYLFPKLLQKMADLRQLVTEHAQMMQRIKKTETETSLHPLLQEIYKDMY
Chain of Bile acid receptor (Homo sapiens) (Q96RI1 whole entry, looked up): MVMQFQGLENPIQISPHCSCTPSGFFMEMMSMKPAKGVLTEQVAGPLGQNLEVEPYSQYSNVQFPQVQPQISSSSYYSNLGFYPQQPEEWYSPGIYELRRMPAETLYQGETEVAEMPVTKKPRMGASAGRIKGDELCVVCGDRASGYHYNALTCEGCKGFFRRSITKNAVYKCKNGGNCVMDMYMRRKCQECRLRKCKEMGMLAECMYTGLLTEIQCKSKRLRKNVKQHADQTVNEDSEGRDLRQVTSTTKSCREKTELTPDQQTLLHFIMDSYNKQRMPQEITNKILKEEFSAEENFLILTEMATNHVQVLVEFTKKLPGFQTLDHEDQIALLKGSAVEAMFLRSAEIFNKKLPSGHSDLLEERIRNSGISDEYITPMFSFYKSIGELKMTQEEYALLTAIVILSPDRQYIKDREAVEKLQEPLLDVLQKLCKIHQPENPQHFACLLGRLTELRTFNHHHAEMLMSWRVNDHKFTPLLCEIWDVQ
Chain of Vitamin D3 receptor (Homo sapiens) (P11473 whole entry, looked up): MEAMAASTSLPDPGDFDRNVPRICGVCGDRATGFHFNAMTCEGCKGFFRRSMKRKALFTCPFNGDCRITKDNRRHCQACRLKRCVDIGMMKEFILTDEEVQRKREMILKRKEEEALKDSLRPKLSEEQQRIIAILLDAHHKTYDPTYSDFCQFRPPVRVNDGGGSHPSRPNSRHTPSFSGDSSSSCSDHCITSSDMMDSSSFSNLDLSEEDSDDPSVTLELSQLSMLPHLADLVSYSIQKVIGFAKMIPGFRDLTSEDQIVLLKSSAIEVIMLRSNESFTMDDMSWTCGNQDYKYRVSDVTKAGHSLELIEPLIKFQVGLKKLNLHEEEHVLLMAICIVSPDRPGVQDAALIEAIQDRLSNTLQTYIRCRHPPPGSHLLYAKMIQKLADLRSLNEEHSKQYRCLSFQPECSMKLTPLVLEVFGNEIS

With `CC(C)(c1cc(Cl)c(O)c(Cl)c1)c1cc(Cl)c(O)c(Cl)c1`, the Potency entry in assay [1], in [2], in [3], in assay [4], in assay [5] and in assay [8] was “inactive” in each case. In addition, the Potency result in assay [9], in assay [11], in assay [14], in assay [15] and in assay [16] was “inactive” each time. Also, the compound was called inactive in [6], in assay [7], in assay [10] and in [12]. The Potency in assay [13] was 43.7 µM (active) and 43.6 µM (active).
`N#Cc1cc(Br)c(O)c(Br)c1`: the Potency entry in assay [17], in [1], in assay [3], in assay [18], in assay [5] and in assay [8] was “inactive” each time. For the same compound, the Potency entry in [13], in assay [14] and in assay [16] was “inactive” each time. The call in assay [19], in [10], in [12] and in [20] was inactive. Besides, in [15], the Potency was 27.3 µM (active) and 37.1 µM (active).
Turning to `CCOCN(C(=O)CCl)c1c(C)cccc1CC`, the Potency in assay [17] was 41.2 µM (active); in [15] it was 45.9 µM (active) and 27.3 µM (active). Further, the Potency result in assay [2], in [5], in [8], in [9], in assay [11] and in [13] was “inactive” throughout. Besides, the Potency result in assay [14] and in assay [16] was “inactive” in each case. Moreover, the result in assay [6], in assay [7], in [10] and in assay [20] was inactive.
Turning to `COc1ccc(C(CN(C)C)C2(O)CCCCC2)cc1` (stereo not given), the Potency entry in assay [17], in [1], in [2], in assay [3], in assay [4] and in [5] was “inactive” in each case. Moreover, the Potency result in assay [8], in assay [11], in [13], in [14] and in assay [16] was “inactive” each time. The result in assay [6], in assay [7], in assay [10], in assay [12] and in [20] was inactive.
Take `CCCCCCOC(=O)c1ccccc1C(=O)OCCCCCC`: the Potency result in [1], in assay [2], in assay [3], in assay [5], in assay [8] and in assay [9] was “inactive” in each case. The Potency entry in assay [11], in assay [13], in [14], in assay [15] and in assay [16] was “inactive” in each case. The outcome in [10], in assay [12] and in [20] was inactive.
Take `CCCCN(CCCC)N=O`: the Potency entry in assay [17], in assay [2], in [18], in [4], in [5] and in assay [8] was “inactive” in each case. Moreover, the Potency entry in [11], in [13], in assay [14], in assay [15] and in assay [16] was “inactive” throughout. For the same compound, the compound was classed as inactive in assay [19], in assay [10], in assay [12] and in assay [20].
On to `Cc1cccc(N)c1N`, for which the Potency result in [17], in assay [18], in [4], in [5], in assay [8] and in assay [11] was “inactive” in each case. Besides, the Potency entry in assay [13], in [14], in [15] and in [16] was “inactive” in each case. For the same compound, the compound was called inactive in assay [19], in [6], in [10], in assay [12] and in assay [20].
`Cc1ccc(N)c(N)c1`: the Potency result in [17], in assay [2], in [5], in [8], in [9] and in assay [13] was “inactive” in each case. Moreover, the Potency entry in assay [14], in assay [15] and in assay [16] was “inactive” in each case. The result in assay [6], in [7], in assay [10], in assay [12] and in [20] was inactive.
Consider `CCN(CC)C(=O)SCc1ccc(Cl)cc1`, for which the Potency result in assay [17], in assay [2], in [18], in assay [5], in assay [8] and in [9] was “inactive” in each case. For the same compound, the Potency entry in assay [11], in [13], in [14], in [15] and in assay [16] was “inactive” in each case. Further, the result in assay [19], in assay [6], in assay [7], in assay [10], in assay [12] and in assay [20] was inactive.
